# RecA splice inh: Mtb RecA intein splicing inhibitors, primary screen, biochemical, fluorescence, HTS. inhibition, % (no concentration beside the values). hit rate 0.75% among 290,000. cell-free RecA intein splicing. Protein RecA (Mycobacterium tuberculosis (strain ATCC 25618 / H37Rv)), P9WHJ3; in the data active = inhibition above about 30%;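 note: 0% = vehicle wells and 100% = reference inhibitor control wells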
# Target sequence (P9WHJ3 whole entry, looked up, canonical isoform): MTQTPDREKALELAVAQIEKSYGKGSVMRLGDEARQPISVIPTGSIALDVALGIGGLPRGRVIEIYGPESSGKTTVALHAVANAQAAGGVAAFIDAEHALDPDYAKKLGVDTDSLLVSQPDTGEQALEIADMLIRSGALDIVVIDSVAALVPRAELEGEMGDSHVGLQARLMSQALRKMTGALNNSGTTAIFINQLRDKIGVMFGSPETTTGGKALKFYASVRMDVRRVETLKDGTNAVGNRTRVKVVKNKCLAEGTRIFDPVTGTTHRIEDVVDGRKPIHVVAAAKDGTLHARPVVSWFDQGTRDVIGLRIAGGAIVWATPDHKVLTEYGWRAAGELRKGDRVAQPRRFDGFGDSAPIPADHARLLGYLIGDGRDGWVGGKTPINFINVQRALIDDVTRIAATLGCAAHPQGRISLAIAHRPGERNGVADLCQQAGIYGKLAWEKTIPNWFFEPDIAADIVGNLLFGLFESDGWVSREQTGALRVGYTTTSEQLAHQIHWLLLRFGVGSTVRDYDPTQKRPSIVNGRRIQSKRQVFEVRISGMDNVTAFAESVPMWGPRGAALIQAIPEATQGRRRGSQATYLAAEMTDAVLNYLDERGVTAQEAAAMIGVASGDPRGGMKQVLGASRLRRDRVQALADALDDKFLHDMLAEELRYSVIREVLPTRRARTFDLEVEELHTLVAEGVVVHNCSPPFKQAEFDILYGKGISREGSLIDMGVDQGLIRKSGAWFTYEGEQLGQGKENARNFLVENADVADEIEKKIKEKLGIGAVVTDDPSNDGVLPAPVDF
# Mtb FBA inh: Mtb FBA enzyme inhibitors, primary screen, biochemical, fluorescence, strain H37Rv; purified M. tuberculosis FBA, fluorescence read-out; hit rate 2.3% among 360,000; inhibition, % at 1 µM;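 note: 0% = vehicle and 100% = reference inhibitor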
# PrPC TRFRET: inhibitors of human cell surface prion protein PrPC, primary screen, cell-based, TR-FRET; Major prion protein (Homo sapiens), P04156; TR-FRET read-out; inhibition, % at 13.8 µM; hit rate 0.43% among 370,000; AID 720596, 2013; in the data active = inhibition above about 24%; note: 0% = median of the test wells and 100% = reference compound wells
# BJeLR viability: MLPCN primary cell-based screen for lethality selective to Ras in HRASV12 cells | BJeLR (HRASV12) viability, CellTiter-Glo ATP luminescence, 48 h | inhibition, % (concentration not given with the values) | hit rate 0.17% among 300,000 | AID 1554, 2009; in the data active = inhibition above about 50%
# GDH-TPI counter-1: GDH-TPI coupling enzyme inhibitors, primary screen, artefact control for M. tuberculosis FBA inhibitor project, biochemical, absorbance, full deck | GDH-TPI coupled enzyme counterscreen, NADH absorbance | inhibition, % at 4.8 µM | hit rate 1.2% among 360,000 | AID 588335, 2011; in the data active = inhibition above about 30%;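 note: 0% = DMSO wells and 100% = wells lacking the enzyme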
# Mtb FBA confirm: M. tuberculosis aldolase blockers, biochemical, fluorescence, strain H37Rv, confirmation; hit rate 78% among 5,600; shares compounds with Mtb FBA inh; purified M. tuberculosis FBA, fluorescence read-out; inhibition, % at 1 µM; AID 651616, 2012;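 note: 0% = vehicle wells and 100% = reference inhibitor wells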
# GDH-TPI counter-2: GDH-TPI coupling enzyme inhibitors, artefact control for M. tuberculosis FBA inhibitor project, biochemical, fluorescence, high throughput | inhibition, % at 1 µM | shares compounds with Mtb FBA inh | GDH-TPI coupled enzyme counterscreen | hit rate 81% among 5,600; in the data active = inhibition above about 10%
# * hit, by the source's call; x = no result given; + = active, no number; ! = not confirmed by another sample. An excerpt weighted towards active compounds, which were near 4.2% of everything screened. Cut-off read from the data, not from the text of the source, unless noted: active = inhibition above about 27%; inactive = the rest.
SMILES,RecA splice inh,Mtb FBA inh,PrPC TRFRET,BJeLR viability,GDH-TPI counter-1,Mtb FBA confirm,GDH-TPI counter-2
CSC1=Nc2ccccc2N=C(N2CCCC2)C1,x,x,-9,x,x,x,x
O=C(N/N=C\c1ccco1)c1cncc(Br)c1,-3,x,5,0,x,x,x
Cc1ccc(F)cc1NC(=O)CCNC(=O)c1ccc([N+](=O)[O-])cc1,1,37*,-27,-4,0,163*,124*
Cc1ccc(-c2nc(C#N)c(NCCN3CCCCC3)o2)cc1,x,94*,0,13,16,170*,121*
Cc1ccccc1NC(=O)C1CCCN1/C=C/C(=O)C(F)(F)F (stereo not given),-2,-3,1,-4,25,x,x
CSc1nnc(-c2ccc(S(=O)(=O)N3CCCC3)cc2)n1C,-3,47*,2,-10,2,92*,71*
CC(C)COc1ccc(-c2nnc(-c3ccco3)o2)cc1,6,43*,3,0,2,54*,43*
C[C@H](CO)N1C[C@H](C)[C@@H](CN(C)C(=O)Nc2ccc(C(C)(C)C)cc2)OCc2cn(nn2)CCCC1=O,x,x,-3,x,x,x,x
COC(=O)[C@]12C[C@H](CC(=O)NCCCN3CCCC3=O)C(=O)N(CCc3ccc(OC)c(OC)c3)C1=C[C@H](C1CCCC1)O[C@@H]2C,x,x,11,x,x,x,x
C/C(=N\Nc1ccccc1)c1cc2ccccc2oc1=O,-1,65*,-9,0,11,6,-8
O=C(NCCc1ccc(Cl)cc1Cl)C1=CC=CN2CCS(=O)(=O)N=C12,x,27*,-9,x,8,178*,129*
CC1(C)CC(N2CCOCC2)=CC(=[N+]2CCOCC2)C1,-1,-6,2,-1,29,x,x
C#CCN1C(=O)[C@@](O)(c2cccn2C)c2cc(F)ccc21,x,x,1,x,x,x,x
CC(=O)Nc1cccc(-c2ccnc3c2CC(C)(C(=O)NCc2ccc(N(C)C)cc2)O3)c1 (stereo not given),x,3,11,x,12,x,x
CCc1cc2c3c(c(=O)oc2cc1OC)CCCC3,3,67*,-4,0,10,77*,53*
COCC(=O)N1C[C@H]2CON(C)[C@H]2C[C@H]1c1cccc(-c2cc(Cl)cc(Cl)c2)c1,x,x,-10,x,x,x,x
O=C(O)CCC(=O)Nc1nc2nccc(-c3ccccc3)n2n1,0,45*,2,9,12,+,181*
COc1ccc(CNC(=O)C[C@H]2C[C@H](C(=O)N3CCOCC3)[C@@]3(C)c4[nH]c5cc(-c6ccco6)ccc5c4CCN3C2=O)cc1OC,x,36*,-5,x,1,+,+
Cc1ccc2nc(NCc3ccccc3)c(C#N)cc2c1,-12,13,5,7,7,x,x
Cc1nc(C(=O)NCCCO)cc2c1[nH]c1ccccc12,9,19,-2,-13,6,x,x
O=C(O)c1ccc2ncc(NC(=O)c3ccc(F)cc3)c(=O)n2c1,2,5,-11,5,20,x,x
COc1ccc(C2C(C(=O)N3CCOCC3)=C(C)NC3=C2C(=O)CC(C)(C)C3)c(OC)c1 (stereo not given),-20,58*,-2,1,9,+,+
CS(=O)(=O)N1C[C@]2(c3ccccc3)CC1Cc1ccccc12,x,x,-2,x,x,x,x
COc1ccc(CCNC(=O)Nc2ccc3c(c2)c(=O)n(C)n3Cc2ccc(Cl)cc2)cc1OC,x,88*,3,x,-2,29*,28*
CCN(C(=O)c1cc2c(=O)n3ccccc3nc2s1)C1CCCCC1,-38,72*,-16,-2,7,56*,32*
C=C(Cl)COc1cc(C)cc2oc(=O)cc(CC)c12,-2,32*,2,7,4,146*,118*
O=C(COC(=O)c1cc(=O)[nH]c2ccccc12)NC1CCCC1,-1,6,0,-2,3,x,x
CCN(C(=S)Nc1cccc2ccccc12)c1ccccc1,x,30*,8,x,13,58*,43*
CSc1nc(-c2ccc(Cl)cc2)nc(N)c1C#N,1,0,2,-14,-3,x,x

# Bioassay records (PubChem BioAssay)
